The full list was thinned out, with hits kept by preference.
HIV RNase H inh-1: HIV-1 RT RNase H inhibitors, primary screen, biochemical, fluorescence. AID 565, 2006. inhibition, % at 10 µM. actives 1.9% (n = 65,000). RT-RNase H RNA/DNA duplex cleavage; in the data active = inhibition above about 50%
HIV RNase H inh-2: HIV-1 RT RNase H inhibitors, retest, confirmation, biochemical; Recombinant RT RNase H, fluorescent RNA/DNA duplex cleavage; shares compounds with HIV RNase H inh-1; inhibition, % at 10 µM; actives 39% (n = 1,000); in the data active = inhibition above about 48%; inconclusive = no clear call, values can overlap the other calls
An asterisk follows results filed as active; ? = inconclusive.

SMILES	HIV RNase H inh-1	others
O=C(CSc1ccc2nnc(-c3ccncc3)n2n1)N1CCc2ccccc21	-16
COc1ccc(OC)c(C2C(C(N)=O)=C(C)Nc3nc(CCCO)nn32)c1 (configuration not stated)	-3
Cc1ccc(/C(O)=C2\C(=O)C(=O)N(CC(C)O)C2c2ccc(N(C)C)cc2)cc1 (configuration not stated)	8
Oc1ccccc1NCC(O)Cn1ccc2ccccc21 (configuration not stated)	78*	HIV RNase H inh-2=29
CS/C(=N\S(=O)(=O)c1cccs1)NC(=O)CSc1nc2ccccc2s1	73*	HIV RNase H inh-2=35
Cc1cc(C)n2nc(NCc3cccc(Br)c3)nc2n1	-23
CCn1cc(C(=O)Nc2nncs2)c(=O)c2cc(F)c(N3CCN(C(=O)c4ccco4)CC3)cc21	-4
Cc1ccc(CNC(=O)c2cc3c(=O)n(C)c4ccccc4c3n2C)o1	4
CC1(C)Cc2c(C#N)c(N)sc(=S)c2CO1	82*	HIV RNase H inh-2=40
O=C(CSc1nc2ccccc2s1)NC(=O)NCc1ccco1	0
CC(CCc1ccco1)NC(=O)CSc1cc(=O)n(C)c2ccccc12 (configuration not stated)	-2
CCOCCn1c(SCc2ccc(F)cc2)nc2c1c(=O)[nH]c(=O)n2C	-24
CCn1c(C)cc(=S)c2ccccc21	7
Cc1ccc(NCN2C(=O)C3C4C=CC(C4)C3C2=O)cc1 (configuration not stated)	-11
CC(=O)Nc1nc(=S)ss1	64*	HIV RNase H inh-2=39
Cc1nc(SCc2c(F)cccc2Cl)c2c(=O)n(C)c(=O)n(C)c2n1	-40
CCc1cc2c(CN3CCN(CC)CC3)cc(=O)oc2cc1O	-3
C=CCn1c(N)c(C(=O)NCC2CCCO2)sc1=S (configuration not stated)	5
Clc1ccccc1-c1nnc2sc(-c3ccc4c(c3)OCO4)nn12	92*	HIV RNase H inh-2=?
COC(=O)C(O)(CC(=O)Nc1cccc(SC)c1)C(F)(F)F (configuration not stated)	3
Cc1ccc2[nH]c(=O)c3cc(C(=O)N4CCN(C(=O)c5ccco5)CC4)sc3c2c1	36
O=C(CCCNS(=O)(=O)c1cccc2nsnc12)NC1CCCCC1	-23
Cc1cccc(N2CCN(C(=O)n3ccnc3)CC2)c1C	-9
CCOc1ccccc1NC(=O)N1CCC(NC(=O)c2cccc(C)c2)CC1	77*	HIV RNase H inh-2=13
c1ccc2c(c1)ncn2Cc1nnc2sc(-c3ccc4c(c3)OCO4)nn12	69*	HIV RNase H inh-2=61*
SMILES	HIV RNase H inh-1	others
O=C(NCc1cccs1)C1CCCN(c2nc3ccccc3o2)C1 (configuration not stated)	-1
COc1cc(C2C3CN(C)CC=C3C(C#N)=C(N)C2(C#N)C#N)ccc1OC(C)C (configuration not stated)	1
COc1cc(NS(=O)(=O)c2ccc(NC(=O)COc3ccc(C)cc3)cc2)nc(OC)n1	-5
Cc1ccc(C)c(Cn2c(=O)n(CCC(=O)NCc3ccco3)c(=O)c3ccccc32)c1	75*	HIV RNase H inh-2=48
Cc1ccc(S(=O)(=O)NC2CCCC(C(=O)O)C2)cc1 (configuration not stated)	-9
Nc1c(C(=O)NCc2cccnc2)sc(=S)n1-c1ccccc1	60*	HIV RNase H inh-2=63*
CCOC(=O)C1=C(CC)OC(N)=C(C#N)C1c1cc(OC)ccc1OC (configuration not stated)	-28
CCOc1ccc(-c2ncncc2-c2ccc(OC)cc2)c(O)c1	-2
Cc1c(NS(=O)(=O)c2cccc3nsnc23)c(=O)n(-c2ccccc2)n1C	-1
Cc1ccc(Cn2c(Sc3ncccn3)nc3c2c(=O)[nH]c(=O)n3C)cc1	4
O=CN1CC(=O)N(c2ccccc2)c2c([nH]c3ccccc23)C1	-13
CCN(CC)c1ccc(N=Cc2c(O)n(CCC3=CCCCC3)c(=O)[nH]c2=O)cc1	18
CCOC(=O)N1CCC(Nc2c(NCCCN(CC)c3cccc(C)c3)c(=O)c2=O)CC1	1
CN1/C(=N\O)c2cccc3cccc1c23	61*	HIV RNase H inh-2=2
CCOC(=O)c1c(-c2cccs2)csc1NC(=O)CN1CCOCC1	-22
Cc1ccc(-c2nc3cnccn3c2Nc2ccc3c(c2)OCO3)o1	-3
Cn1c(=O)c(=O)n(C)c2cc(S(=O)(=O)N3CCOCC3)ccc21	-22
Cc1cc2nc(-c3ccc(SCC(=O)N4CCN(C(=O)c5ccco5)CC4)nc3)[nH]c2cc1C	74*	HIV RNase H inh-2=45
COc1ccc(-n2c(Cn3c(=O)sc4ccccc43)nnc2SCC(=O)N2CCCC2)cc1	-8
CC(C)(C)CC(=O)N1CCC(c2nc3c(nnn3Cc3c(F)cccc3Cl)c(=O)[nH]2)CC1	-11
CCn1c(N)c(C(=O)NCc2cccnc2)sc1=S	-14
COCCn1c(SCC(=O)Nc2ccccc2)nc2c1c(=O)[nH]c(=O)n2C	-11
Cc1cc2oc(=O)cc(CN3CCCCC3C)c2c(C)c1Cl (configuration not stated)	-3
CN(C)c1ccc(C(c2nnnn2CCOC(=O)Nc2ccc(Cl)cc2)N2CCOCC2)cc1 (configuration not stated)	7
